Screening results from PubChem.
CYP2C9 activ: human CYP2C9 activators, primary screen, biochemical, luminescence; Cytochrome P450 2C9 (Homo sapiens), P11712; recombinant CYP2C9, luciferin-H conversion; hits give high values; factor 1 = untreated enzyme, 0 = blocked; AID 1024, 2008; 96,000 compounds, 1.4% hits; activation factor at 5 µM;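 active = activation factor of 2 or more for CYP2C9 at a 5 µM dose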
Target sequence (P11712 whole entry, looked up): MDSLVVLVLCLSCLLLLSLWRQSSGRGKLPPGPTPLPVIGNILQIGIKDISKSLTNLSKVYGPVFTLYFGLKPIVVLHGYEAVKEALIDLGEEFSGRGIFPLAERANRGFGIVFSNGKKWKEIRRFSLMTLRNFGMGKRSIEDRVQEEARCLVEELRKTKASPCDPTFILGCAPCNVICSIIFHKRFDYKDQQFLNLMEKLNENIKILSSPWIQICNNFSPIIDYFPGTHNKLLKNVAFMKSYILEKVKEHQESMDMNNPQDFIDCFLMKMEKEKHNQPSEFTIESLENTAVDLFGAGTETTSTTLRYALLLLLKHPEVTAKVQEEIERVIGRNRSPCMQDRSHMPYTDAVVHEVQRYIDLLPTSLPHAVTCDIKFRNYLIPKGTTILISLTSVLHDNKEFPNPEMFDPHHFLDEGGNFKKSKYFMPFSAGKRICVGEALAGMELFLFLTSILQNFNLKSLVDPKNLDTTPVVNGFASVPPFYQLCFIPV
CYP2C9 inh: blockers of cytochrome P450 2C9 activity – biochemical, luminescence, ADME assay, primary screen | P11712 | 96,000 compounds, 20% hits | AID 777, 2007 | inhibition, % at 5 µM | CYP2C9 Supersomes, luciferin-H conversion;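 active = blocking of liver enzyme CYP2C9 beyond about 50% at 5 µM, limit read from the data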
CYP2C19 activ: human CYP2C19 activators, primary screen, biochemical, luminescence | recombinant CYP2C19, luciferin-H EGE luminescence; hits give high values; 0 = fully inhibited enzyme, 1 = untreated enzyme | Cytochrome P450 2C19 (Homo sapiens), P33261 | activation factor at 5 µM | 96,000 tested, under 10 active;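 active = activation factor of at least 2 at 5 µM in the primary screen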
hDAT+cocaine: changed hDAT dopamine uptake under cocaine IC80, either direction, primary screen, cocaine antagonist project, cell-based, LLC-PK1 hDAT, [14C]-dopamine uptake, MLSMR; Sodium-dependent dopamine transporter (Homo sapiens), Q01959; LLC-PK1 hDAT cells, [14C]-dopamine uptake with cocaine IC80; actives deviate in either direction; B-score at 10 µM; 110,000 compounds, 1.3% hits; AID 449768, 2010;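 active = Z score or B-score, a plate-position-corrected score, falls beyond the plate's 99.7% confidence bounds, in either direction; inactive = both scores lie inside the 99.7% bounds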
CYP2C19 inh: blockers of cytochrome P450 2C19 activity – biochemical, luminescence, ADME assay, primary screen; P33261; CYP2C19 Supersomes, luciferin-H EGE luminescence, 30 min; inhibition, % at 5 µM; 96,000 compounds, 21% hits; AID 778, 2007;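 active = CYP2C19 inhibition above a set limit at 5 µM in the primary screen, cut at about 50% in these data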
D1 mod: D1 CRE-luciferase signal change, two-sided – cell-based, HEK293 D1, dopamine EC30, D1 allosteric modulator project, primary screen. 58,000 compounds, 5.9% hits. B-score at 10 µM. D(1A) dopamine receptor (Homo sapiens), P21728. dopamine EC30 potentiation; actives deviate in either direction;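 active = luminescence count or its row- and column-corrected plate score outside the 99.7% band of the plate's sample wells, on either side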
Numbers stand for hits; n = inactive; x = no result shown. A selection: hits, their analogues and other compounds. The true share with any hit is near 28%.

SMILES	CYP2C9 activ	CYP2C9 inh	CYP2C19 activ	hDAT+cocaine	CYP2C19 inh	D1 mod
CCOC(=O)c1ccc(S(=O)(=O)NC2CCCCCCC2)n1C	n	85	n	n	53	n
c1ccc(SCc2nc3ccccc3[nH]2)nc1	n	n	n	n	90.4	n
COCCCNC(=O)c1ccc(N(C)S(=O)(=O)c2ccc(OC)cc2)cc1	n	70	n	n	n	n
COc1ccc(C(=O)c2ccccc2)c(O)c1	n	n	n	n	85.9	n
CCCn1c(N2CCN(CC(=O)c3c[nH]c4ccccc34)CC2)nc2c1c(=O)[nH]c(=O)n2C	n	70	n	n	n	n
COC(=O)C(Cc1ccc(O)cc1)NC(=O)c1ccccc1OC (stereo not given)	2.3	n	n	n	53	n
CCOC(=O)c1sc(NC(=O)CSc2ncn(-c3ccccc3)n2)nc1C	n	n	n	n	n	x
CCOC(=O)c1ccc(NCc2ccc(N(C)C)cc2)cc1	n	n	n	n	54.1	n
COc1ccc(-c2csc3nc(C)n(-n4cccc4)c(=O)c23)cc1	n	n	n	n	n	x
O=S(=O)(c1cc(-c2nnc(-c3ccc(Br)cc3)o2)ccc1Br)N1CCCCCC1	x	x	x	3.3	x	x
C=CCc1cccc2cc(C(=O)NCc3cccnc3)c(=O)oc12	n	n	n	n	70.3	n
COCCNC(=O)c1c(N)n(CCCn2ccnc2)c2nc3ccccc3nc12	n	89	n	n	69	n
O=C(NCC1CC1)C1(C(F)(F)F)C/C(=C\Cc2ccccc2)CCCO1 (stereo not given)	x	x	x	n	x	x
COCCOC(=O)C1=C(C)NC2=C(C(=O)CC(C)(C)C2)C1c1cccnc1 (stereo not given)	n	n	n	n	n	n
O=C(c1sc2ccccc2c1Cl)N(Cc1ccco1)C1CCS(=O)(=O)C1 (stereo not given)	n	70	n	n	71	n
O=C(NCCN1CCOCC1)c1ccccc1-c1ccccc1	n	n	n	n	n	x
COc1ccc(S(=O)(=O)Cc2ccc(C(=O)N3CCCC3)o2)cc1	n	n	n	n	n	n
O=C(CN1C(=O)COc2ccccc21)N(Cc1ccc2c(c1)OCO2)CC1CCCO1 (stereo not given)	n	n	n	n	n	n
CC(=NCCCn1ccnc1)c1c(O)n(Cc2ccccc2)c(=O)[nH]c1=O	n	78.4	n	n	n	x
COc1cccc(-c2cc(C(F)(F)F)nc(N3CCN(c4ccccc4)CC3)n2)c1	n	n	n	n	n	x
Cc1ccc(CC2CC(=O)N(c3nc4ccccc4n3C)C2=O)cc1 (stereo not given)	n	n	n	n	n	x
COC(=O)c1cccc(C(=O)Nc2ccc(C)cc2)n1	n	n	n	n	n	n
C(=N\n1cnnc1)/c1ccc(OCc2cccc3ccccc23)cc1	n	81	n	x	n	x
CC1(C)CC(=O)C(C(=O)CCCCC(=O)C2C(=O)CC(C)(C)CC2=O)C(=O)C1	n	n	n	x	n	n
O=C(c1ccccc1)c1cncc(Br)c1	n	n	n	-8.1	n	n
SMILES	CYP2C9 activ	CYP2C9 inh	CYP2C19 activ	hDAT+cocaine	CYP2C19 inh	D1 mod
O=C(c1cccc(C(F)(F)F)c1)N1CCC(O)(CS(=O)(=O)Cc2ccccc2)CC1	n	n	n	n	n	x
CCC1(C)Cc2ccccc2-c2nc(NCCO)[nH]c(=O)c21 (stereo not given)	n	69	n	-2.9	56	x
O=C(O)CC(NC(=S)NCc1ccccc1)C(=O)O (stereo not given)	n	62.5	n	n	n	x
CCOc1cc(S(=O)(=O)N2CCC(Cc3ccccc3)CC2)c(OCC)cc1-n1cnnn1	n	73	n	n	53	n
CCC1CCCCN1C(=O)CSc1nnc(-c2ccc(Cl)cc2)o1 (stereo not given)	n	n	n	n	82.5	n
Cc1ccc(C(=O)NCCCn2ccnc2)cn1	n	n	n	n	n	x
Cc1ccc(OCCN2C(=O)c3ccccc3C2=O)c(C)c1	n	n	n	n	n	n
Cc1cc(C(F)(F)F)nc(NCc2cccnc2)n1	x	x	x	n	x	n
c1cc2c3c(cccc3c1)NC1(CCCCCC1)N2	n	62	n	n	87	n
CC(Oc1ccc(Cl)cc1Cl)C(=O)NC1=NN(c2ccccc2)C(=O)C1 (stereo not given)	n	53	n	n	n	x
Cc1ccc(/C=N/NC(=S)NC(C)C)o1	n	n	n	n	51	x
CCc1nc(N)c(C#N)c(-c2cccc3ccccc23)c1C	x	x	x	n	x	x
Cn1c(-c2ccccc2)cnc1SCC(=O)NCc1ccco1	n	n	n	n	n	n
CCCCCn1c(N2CCN(Cc3ccccc3)CC2)nc2c1c(=O)[nH]c(=O)n2C	n	n	n	3	61	n
c1ccc(Cn2nnnc2C(c2ccccn2)N2CCOCC2)cc1 (stereo not given)	n	n	n	n	n	n
COC(=O)c1cccc(NS(=O)(=O)c2ccc(NC(C)=O)cc2)c1C	n	n	n	n	n	x
O=c1c2ccccc2nc(SCc2cc(=O)n3ccsc3n2)n1CCCO	n	n	n	n	n	x
CCCCNC(=O)NC1(C(F)(F)F)Oc2ccccc2O1	n	n	n	-1.9	n	x
Cc1ccc(NC(=O)c2c(Cl)n(C)c3ccccc23)cc1	2.1	n	n	x	n	x
CCN(CC)C(=O)CSc1nnc2sc3ccccc3n12	n	n	n	n	77	n
C=CCn1c(SCC(=O)c2ccc(OC)cc2)nnc1-c1cc2cccc(OC)c2o1	n	n	n	n	n	n
COC(=O)c1sccc1-n1cccc1C(=O)C(=O)N1CC(C)OC(C)C1 (stereo not given)	n	n	n	n	n	x
Cc1ccccc1CSCC(=O)c1c(N)n(C)c(=O)n(C)c1=O	n	58	n	n	99	n
COc1ccc(C(=O)c2coc3ccc(O)c(CN4CCOCC4)c23)cc1	x	x	x	3.5	x	n
Cc1ccc(NC(=O)c2ccc(F)c(S(=O)(=O)N3CCOCC3)c2)cc1F	n	n	n	n	n	n
COc1ccccc1OCCCn1c(=O)oc2ccccc21	n	n	n	n	100	n
COC(=O)c1ccc(NC(=O)CCn2cccc2)cc1	n	n	n	n	n	n
COc1ccc(CCNc2cc(=O)[nH]c(N)n2)cc1	n	n	n	n	n	n
COc1ccc(OC)c(NC(=O)CSc2nnc(CNc3ccc(F)cc3)o2)c1	n	n	n	n	56	n
